Laboratory results from ChEMBL document CHEMBL4513216, “Probing the Open Global Health Chemical Diversity Library for Multistage-Active Starting Points for Next-Generation Antimalarials” (ACS Infect Dis, 2020).
In all, about 69,000 compounds went through this assay and about 8,600 (12%) showed an effect of 50% or more. Many of the other results were omitted from the sample, so strong results are more common in it than they were.

The compounds below were run on Plasmodium berghei (assay: Screen against P. berghei liver stage (PbLuc), transformed with Luciferase, at 10uM). Conditions: tested at 10 uM.
Format: functional, HepG2
Work on `CC(=O)Nc1nc(-c2ccc(C)c(C)c2)c[nH]1` yielded an INHIBITION of 7.22%.
`Cc1c[nH]c(CN(C)c2nc(C3CCCC3)nc3c2cnn3C)n1` showed an INHIBITION of 60.1%.
`CC[C@@H](C)[C@H](NC(=O)NC1CCS(=O)(=O)C1)C(=O)NCc1ccncc1` (stereo partly specified) was tested, and the INHIBITION was -41.2%.
Work on `COCCCC1CCCCN1S(=O)(=O)c1cccc(C#N)c1` (stereo unspecified) yielded an INHIBITION of -41.8%.
`CCc1nccn1CCCNc1nccc(-c2c(C)nn(C)c2C)n1` gave an INHIBITION of 65.2%.
`O=C(c1n[nH]cc1Br)N1CCOCC1` gave an INHIBITION of 33.3%.
In the case of `Cc1noc(C)c1CN1CCC(N(C)Cc2noc(C(C)C)n2)C1` (stereo unspecified), the INHIBITION is reported as 29.8%.
In the case of `O=C(CCN1CCOC1=O)N(Cc1ccncc1)CC1CCCO1` (stereo unspecified), the INHIBITION is reported as 15.7%.
`CCn1cc(CN2CCCN(C(=O)CCc3cnn(C)c3)CC2)cn1` gave an INHIBITION of 15.5%.
Compound `O=C(NC1CCCCC1)c1nnc2ccc(N3CCOCC3)cc2n1` has an INHIBITION of -64.4%.
For `O=S(=O)(c1ccccc1)N1C[C@@H]2COC[C@]2(COCC2CC2)C1`, the INHIBITION was 44.2%.
`CN1CCN([C@@H]2CN(C(=O)CCOc3ccccc3)C[C@H]2O)CC1` was tested, and the INHIBITION was 6.08%.
`CC(C)c1cc(C(=O)N2CCN(Cc3ccco3)CC2)n[nH]1` gave an INHIBITION of 14.3%.
With `O=C([C@@H]1CCCO1)N1CCOCC2(CCN(Cc3cccnc3)C2)C1` (stereo partly specified) the INHIBITION was 40.3%.
With `COc1nn(C)cc1C(=O)NCC1(O)CCc2ccccc2C1` (stereo unspecified) the INHIBITION was 36.5%.
`COc1cccc(OC)c1CN1CC(O)CN(S(C)(=O)=O)CC1=O` (stereo unspecified) was tested, and the INHIBITION was 46.4%.
Work on `Cn1ccc2c(C(=O)NCCCN3CCCC3)cccc21` yielded an INHIBITION of 55.9%.
For `CCc1ncc(CN[C@@H]2CCCN(C(C)=O)[C@H]2c2ccc(C)s2)cn1`, the INHIBITION was 23.2%.
Work on `Cc1nn(C)c(Cl)c1C(=O)NCC1(C(N)=O)CCOCC1` yielded an INHIBITION of 27.5%.
Work on `Cc1c(C2CCOC(C)(C)C2)nc(N)c(C#N)c1-c1ccc(O)cc1` (stereo unspecified) yielded an INHIBITION of 30.1%.
For `O=C1NCC2(CCCN(Cc3ccccc3OCCO)C2)O1` (stereo unspecified), the INHIBITION was 44.3%.
For `Cc1nc(Nc2nnc(C)s2)cc(C2CCCN2c2ccncn2)n1` (stereo unspecified), the INHIBITION was 25.6%.
With `CCCS(=O)(=O)N1C[C@@H](c2nc(C)no2)C[C@H]2OCC[C@H]21` the INHIBITION was 33%.
In the case of `CN(CC1CCN(c2ccccc2)C1)c1ccc(Cn2ccnc2)cn1` (stereo unspecified), the INHIBITION is reported as 74.9%.
`Cc1n[nH]c2c1C(c1ccsc1)SCC(=O)N2` (stereo unspecified) gave an INHIBITION of 19.7%.
Compound `Cc1cc(N2CCC(n3cc(CN4CCSCC4)nn3)CC2)ccn1` has an INHIBITION of 30.9%.
In the case of `CCC(NC(=O)CC1CCN(CC)CC1)c1cn2cccnc2n1` (stereo unspecified), the INHIBITION is reported as -15.3%.
In the case of `Cn1cnc2c1CCN(Cc1nc(Cc3ccccc3)no1)C2`, the INHIBITION is reported as 52.7%.
`C=Cn1cc(CN2CCc3nc(-c4cccnc4)nc(O)c3C2)c(C)n1` showed an INHIBITION of 1.5%.
With `CCCc1nc(NCCCn2ccnc2)c2c(n1)c(C)nn2CC` the INHIBITION was 17.7%.
`CCCc1nc(C)cc(NCc2ccc(S(N)(=O)=O)cc2)n1` gave an INHIBITION of 18.5%.
`COc1ccnc(N2CCN(C(=O)COCC(F)(F)F)CC2)n1` was tested, and the INHIBITION was -2.725%.
For `O=C1CN(C(=O)C2CN(c3cccc(Cl)c3)CCO2)CCN1` (stereo unspecified), the INHIBITION was 3.46%.
`COc1ncc(C(=O)N2CCC3(CC2)C(=O)Nc2ccccc23)cn1` showed an INHIBITION of 12%.
With `Cc1nc(O)cc(CN2CC=C(c3cnn(C(C)(C)C)c3)CC2)n1` the INHIBITION was -33.2%.
`CN(C)[C@@H]1CCN(c2ncccn2)[C@H]1Cc1ccncc1` was tested, and the INHIBITION was 26.8%.
For `COc1ccc(C(C(=O)O)N(C)Cc2ccon2)cc1Cl` (stereo unspecified), the INHIBITION was -23.5%.
`CC(C)(C)CC(NC(=O)N1CCC(C(N)=O)CC1)C(F)(F)F` (stereo unspecified) gave an INHIBITION of -50.7%.
In the case of `COc1ccc2[nH]c(=O)c(CN(C)CCN3CCCC3)cc2c1`, the INHIBITION is reported as 63.9%.
With `CC(C)NC(=O)C[C@@H]1CCNC[C@@H]1Cc1cc(-c2ccccn2)on1` the INHIBITION was -14.2%.
In the case of `COCCC1(CO)CCCN(C(=O)c2cccnc2O)C1` (stereo unspecified), the INHIBITION is reported as 56.3%.
With `Cc1cccc(NCc2nn(C)c(=O)[nH]2)c1` the INHIBITION was 59.8%.
With `CCC(CC)CN1CCC2(CCCN(c3ncccn3)C2)C1` (stereo unspecified) the INHIBITION was 62.5%.
`O=C(c1nc(Cc2c[nH]c3ccccc23)no1)N1CCCCC1` showed an INHIBITION of 55.4%.
`O=C(c1cccnc1)N1CCC[C@]2(C[C@H](Oc3ncccc3F)CO2)C1` gave an INHIBITION of -7.59%.
With `Cc1nnc(NC(=O)NCc2ccc(F)cc2)s1` the INHIBITION was -162%.
Compound `Cc1ccc(S(=O)(=O)N2CCN(CCCO)CC2)s1` has an INHIBITION of 30.1%.
`COc1ccc(CN(C)Cc2c(C)noc2C)c(Br)c1OC` showed an INHIBITION of 26.8%.
With `COCCOC(=O)N1CC2=CC(C)(C)COc3ccc(OC)c(c32)C1` the INHIBITION was -3.5%.
`CCOc1ccnc(N2CCN(C(=O)c3cc[nH]n3)CC2)n1` was tested, and the INHIBITION was -1.14%.
With `CC(=O)N(Cc1ncc(C)o1)C1CCN(Cc2ccccc2F)C1` (stereo unspecified) the INHIBITION was -19.9%.
In the case of `N#Cc1ccc(SCCC(=O)NC(N)=O)cc1`, the INHIBITION is reported as -33.4%.
Work on `COCCOCC(=O)Nc1nc2c(OC)cc(F)cc2s1` yielded an INHIBITION of 7.65%.
Compound `CCN1CCC2(CC1)CC(NC(=O)N(C)C)c1cc(C)ccc12` (stereo unspecified) has an INHIBITION of 12.2%.
For `Cc1n[nH]c(C)c1NC(=O)CN1CCc2c(nc(C(C)C)n2C)C1`, the INHIBITION was -2.48%.
`Cn1cccc1C(O)CNC(=O)c1ccc(C(F)(F)F)cc1` (stereo unspecified) gave an INHIBITION of -118%.
With `CCN(C)C[C@@H]1CN(C(=O)NC2CCCCC2)C[C@@H]1CO` the INHIBITION was 24.5%.
Compound `CC(C)(C)c1n[nH]c(C2CN(CCc3ccncc3)CCO2)n1` (stereo unspecified) has an INHIBITION of 57.5%.
In the case of `CNc1cc(C2CCCN2C(=O)CCc2cnn(C)c2C)ccn1` (stereo unspecified), the INHIBITION is reported as 14.6%.
`COCCN(Cc1ccccn1)C(=O)CC1OCCc2ccsc21` (stereo unspecified) showed an INHIBITION of 58.2%.
With `CCN1CC(C(=O)NC(C)(C)C(=O)OC)CC1=O` (stereo unspecified) the INHIBITION was -10.3%.
Compound `Cc1nc2c(c(=O)n1C)CCN(C(=O)CCc1ccccc1O)CC2` has an INHIBITION of 14.3%.
`CNc1snc(C)c1C(=O)N1CCCC(n2nc(C)nc2C)C1` (stereo unspecified) gave an INHIBITION of 19.4%.
`O=C(NCCCC(=O)N1Cc2ccccc2C1)NCc1nccs1` gave an INHIBITION of 39.7%.
Compound `Cc1nsc(NC(=O)N2CCCCC2CCCO)n1` (stereo unspecified) has an INHIBITION of 48%.
Work on `O=C(c1ccsc1)N1CCc2ncc(Cn3cncn3)n2CC1` yielded an INHIBITION of 62.5%.
